# Laboratory results reported in PubChem BioAssay.
# Where “and” joins values, the source holds several entries; their conditions need not be identical. Equal entries are not always repeated. Calls of active or inactive are those of the source.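 How the source made its calls, unless noted: active means thallium flux through the channel raised or lowered by more than 3 SD from vehicle-only wells, actives on both sides; inactive means the rest.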
# Tests used:
# [1] = target: 6-phosphogluconate dehydrogenase, decarboxylating (Homo sapiens) (UniProt P52209); test: 6PGD enzyme inhibitors, primary screen, biochemical, human, recombinant enzyme, NADPH absorbance (AID 1159550;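 active means at least 20% inhibition of 6-phosphogluconate dehydrogenase activity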); conditions: recombinant 6PGD, NADPH absorbance 341 nm; at 10 µM; stronger effect = higher value
# [2] = hESC survival regulators, cell-based (AID 493140; call rule not given here;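 further: cells exposed to compounds for four days before counting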); conditions: human embryonic stem cell survival screen; stronger effect = higher value
# [3] = liver-stage malaria parasite growth inhibition, primary screen, cell-based, HepG2, luciferase luminescence, HepG2 viability (AID 624349; in the data active means parasite load remaining mostly below about 12%, no sharp cut-off; inactive means mostly above about 10%;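 further: 100% = mean of DMSO negative control wells on the same plate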); conditions: P. berghei liver stage in HepG2, luciferase luminescence, concentration not given here; parasite load remaining: stronger effect = lower value; viability: measured here: HepG2 viability without parasites
# [4] = Cy5 fluorescence interference with SSB-bound oligo, artefact control for HCV NS3 helicase inhibitor project, biochemical, NIH Clinical Collection, E. coli SSB (AID 743268; call rule not given here)
# [5] = system: Hepatitis C virus NS3 helicase; test: HCV NS3 helicase inhibitors, primary screen, biochemical, fluorescence polarization, NIH Clinical Collection (AID 743270; call rule not given here); conditions: NS3 helicase binding to Cy5-dT15 DNA, stronger effect = higher value, concentration not given here
# [6] = target: Single-stranded DNA-binding protein (Escherichia coli (strain K12)) (UniProt P0AGE0); test: E. coli SSB displacement from DNA, counter-screen for HCV NS3 helicase inhibitor project, biochemical, fluorescence polarization, NIH Clinical Collection (AID 743271; in the data active means inhibition above about 28%); conditions: stronger effect = higher value, concentration not given here
# [7] = fluorescence interference in NS3h assay format, artefact control for HCV NS3 helicase inhibitor project, biochemical, NIH Clinical Collection (AID 743272; call rule not given here;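 further: HCV NS3 helicase with a Cy5 labelled single stranded DNA probe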); conditions: fluorescence interference counterscreen, stronger effect = lower value
# [8] = survival rescue of mitochondrial mutant cells in low glucose, primary screen, MELAS cybrids, Rieske KO mouse fibroblasts, CellTiter-Glo (AID 1508586;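 active means mean z-score across replicates of 1.96 or higher in either the MELAS or the Rieske mutant cell line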;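 further: z relative to plate mean and SD of compound and empty wells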)
# [9] = target: Mitogen-activated protein kinase 7 (Homo sapiens) (UniProt Q13164); test: ERK5 transactivation activators in reporter cells, primary screen, cell-based, HTS (AID 1508626;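 active means luciferase signal above three times the same-plate solvent-only control wells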;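 further: luciferase driven by Gal4-ERK5 fusion binding five Gal4 sites before minimal TATA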); conditions: HeLa Gal4-ERK5 transactivation, 18 h, at 5 µM, stronger effect = higher value
# [10] = viability rescue of complex I mutant cybrids, primary screen, cell-based, galactose medium, ATP luminescence (AID 1645843;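 active means z-score of at least 1.8 in each of two replicates, scored against plate mean and spread of sample wells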;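 further: positive z means more ATP and so rescue of galactose-driven cybrid death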); conditions: complex I mutant cybrid cells, 72 h, stronger effect = higher value
# [11] = differential killing of epithelial or mesenchymal cells, primary screen, imaging, PC-3E GFP, TEM4-18 mCherry, co-culture (AID 1345086;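 active means compounds killing one labelled cell type while sparing the other, by normalised counts and ratio limits, not self-fluorescent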;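 on all read-outs here: cells exposed to compound for 72 h before imaging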;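 on red/green cell ratio (normalised): normalised mesenchymal count divided by normalised epithelial count so high means epithelial killing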); conditions: imaging cell counts, at 1 µM; for red/green cell ratio (normalised): actives lie on both sides, counts scaled to control wells, 1 = unselective
# [12] = target: NAD(+) hydrolase SARM1 (Homo sapiens) (UniProt Q6SZW1); test: SARM1 TIR NADase inhibitors, cell lysate, NAD-Glo luminescence (AID 1508614;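 active means compound whose remaining NAD level is above about 45 nM, limit read from the data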); conditions: SAM-TIR HEK293T lysate NADase, at 1 µM, stronger effect = higher value
# F380Y = test: modulators of BK channel variants, profiling panel, selectivity assay, cell-based, U2OS BacMam, thallium flux, beta subunits (AID 1259406); conditions: at 30 µM;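 further: initial slope of Thallos dye fluorescence rise after thallium is added; log ratio against the mean of 0.3% DMSO vehicle wells on the same plate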
# F380Y/beta2Delta = test: as above; conditions: at 30 µM
# [13] = target: Calcium-activated potassium channel subunit alpha-1 (Homo sapiens) + Leucine-rich repeat-containing protein 26 (Homo sapiens) (UniProt Q12791+Q2I0M4); test: as above; conditions: F380Y/Slo1WT/gamma1, at 30 µM
# R275C = test: as above; conditions: at 30 µM
# R275C/beta1 = test: as above; conditions: at 30 µM
# R275C/beta2Delta = test: as above; conditions: at 30 µM
# [14] = sensitizers of A549 cells to miR-34 induction, primary screen, imaging, A549 dox-inducible miR-34, nuclei and caspase counts (AID 1347080;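 active means compounds whose cell count with miR-34 switched on is under 0.7 times the count with it off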); conditions: A549 miR-34 inducible, Hoechst nuclei count, 48 h
# [15] = MELAS cybrid survival, CellTiter-Glo 48 h, stronger effect = higher value
# [16] = Rieske KO mouse fibroblast survival, CellTiter-Glo 72 h
# [17] = measured here: epithelial PC-3E GFP cell survival
# [18] = measured here: mesenchymal TEM4-18 mCherry cell survival
# [19] = stronger effect = lower value, cell number ratio, induced over uninduced
# [20] = measured here: relative caspase fold change +Dox/-Dox
# [21] = measured here: total cells with miR-34 induction, stronger effect = lower value
# [22] = measured here: total cells without miR-34 induction
# Chain of Mitogen-activated protein kinase 7 (Homo sapiens) (Q13164 whole entry, looked up, the tested form may be a part): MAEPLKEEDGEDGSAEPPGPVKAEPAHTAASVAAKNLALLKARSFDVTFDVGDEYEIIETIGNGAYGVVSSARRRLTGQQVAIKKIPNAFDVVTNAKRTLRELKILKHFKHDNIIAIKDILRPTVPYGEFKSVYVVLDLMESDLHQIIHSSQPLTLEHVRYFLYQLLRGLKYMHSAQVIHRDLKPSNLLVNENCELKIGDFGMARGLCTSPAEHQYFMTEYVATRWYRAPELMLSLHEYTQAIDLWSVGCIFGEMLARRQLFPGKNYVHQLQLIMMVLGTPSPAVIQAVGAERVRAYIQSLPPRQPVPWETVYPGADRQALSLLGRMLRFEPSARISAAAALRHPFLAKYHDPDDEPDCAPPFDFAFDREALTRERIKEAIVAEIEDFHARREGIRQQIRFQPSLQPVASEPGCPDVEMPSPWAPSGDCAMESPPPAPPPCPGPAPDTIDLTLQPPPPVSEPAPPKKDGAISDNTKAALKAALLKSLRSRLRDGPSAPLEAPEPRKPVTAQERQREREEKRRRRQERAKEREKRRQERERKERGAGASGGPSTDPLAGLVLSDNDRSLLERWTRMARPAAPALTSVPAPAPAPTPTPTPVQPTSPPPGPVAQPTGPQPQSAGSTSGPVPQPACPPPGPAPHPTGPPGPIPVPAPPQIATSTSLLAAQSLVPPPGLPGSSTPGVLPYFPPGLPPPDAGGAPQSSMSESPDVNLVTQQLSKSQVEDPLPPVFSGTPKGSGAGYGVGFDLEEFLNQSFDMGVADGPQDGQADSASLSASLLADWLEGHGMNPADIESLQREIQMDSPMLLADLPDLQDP
# Chain of NAD(+) hydrolase SARM1 (Homo sapiens) (Q6SZW1 whole entry, looked up): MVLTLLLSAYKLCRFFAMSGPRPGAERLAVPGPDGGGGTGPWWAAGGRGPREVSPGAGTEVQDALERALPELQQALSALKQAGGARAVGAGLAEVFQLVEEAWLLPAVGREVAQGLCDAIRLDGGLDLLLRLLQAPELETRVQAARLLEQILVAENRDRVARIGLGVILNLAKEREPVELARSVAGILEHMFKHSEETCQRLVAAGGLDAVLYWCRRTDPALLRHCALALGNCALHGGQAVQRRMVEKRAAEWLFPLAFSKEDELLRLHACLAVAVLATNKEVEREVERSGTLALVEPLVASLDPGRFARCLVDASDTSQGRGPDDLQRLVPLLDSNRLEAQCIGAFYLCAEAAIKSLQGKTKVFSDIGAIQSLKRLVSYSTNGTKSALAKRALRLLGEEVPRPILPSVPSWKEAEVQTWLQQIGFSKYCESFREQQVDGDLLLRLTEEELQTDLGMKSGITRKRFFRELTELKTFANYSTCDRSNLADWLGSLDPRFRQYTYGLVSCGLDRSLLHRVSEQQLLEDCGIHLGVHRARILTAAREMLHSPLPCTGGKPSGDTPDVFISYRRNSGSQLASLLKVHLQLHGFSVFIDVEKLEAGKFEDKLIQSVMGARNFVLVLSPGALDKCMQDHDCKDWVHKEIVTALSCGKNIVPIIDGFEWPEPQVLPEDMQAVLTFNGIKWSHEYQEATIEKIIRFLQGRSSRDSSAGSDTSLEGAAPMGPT
# Chain of 6-phosphogluconate dehydrogenase, decarboxylating (Homo sapiens) (P52209 whole entry, looked up): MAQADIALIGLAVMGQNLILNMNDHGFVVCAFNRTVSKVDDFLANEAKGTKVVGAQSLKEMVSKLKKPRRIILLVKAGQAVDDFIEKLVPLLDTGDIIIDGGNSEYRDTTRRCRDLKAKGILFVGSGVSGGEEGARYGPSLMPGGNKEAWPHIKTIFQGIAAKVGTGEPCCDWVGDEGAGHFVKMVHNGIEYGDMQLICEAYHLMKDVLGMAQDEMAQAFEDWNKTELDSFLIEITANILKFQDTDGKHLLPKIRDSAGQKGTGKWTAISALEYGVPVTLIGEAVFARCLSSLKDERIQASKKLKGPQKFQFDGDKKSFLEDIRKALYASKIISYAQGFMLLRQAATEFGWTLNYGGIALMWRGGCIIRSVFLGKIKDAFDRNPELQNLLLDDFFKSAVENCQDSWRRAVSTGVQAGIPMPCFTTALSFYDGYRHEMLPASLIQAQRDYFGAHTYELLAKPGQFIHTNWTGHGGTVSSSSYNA
# Chain of Calcium-activated potassium channel subunit alpha-1 (Homo sapiens) + Leucine-rich repeat-containing protein 26 (Homo sapiens) (Q2I0M4 whole entry, looked up, one chain of several): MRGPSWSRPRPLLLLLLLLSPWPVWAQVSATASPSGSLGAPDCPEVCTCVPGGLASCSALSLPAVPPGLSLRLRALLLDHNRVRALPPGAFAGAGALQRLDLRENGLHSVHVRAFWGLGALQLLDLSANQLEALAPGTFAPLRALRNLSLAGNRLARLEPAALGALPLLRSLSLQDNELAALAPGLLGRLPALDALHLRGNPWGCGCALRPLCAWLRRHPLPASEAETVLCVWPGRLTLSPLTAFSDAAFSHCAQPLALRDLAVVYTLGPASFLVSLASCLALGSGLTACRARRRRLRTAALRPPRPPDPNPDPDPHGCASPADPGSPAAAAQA
smiles,measurement,setting,value
COc1c(C(C)C)oc2cc3oc(=O)ccc3cc12,inhibition,[1],2.98% (inactive)
O=C(NCC1CCCCN1)c1cc(OCC(F)(F)F)ccc1OCC(F)(F)F (stereo not drawn),survival,[2],2.25 (inactive)
same,parasite load remaining,[3],-2.69% (inactive) and 85.7% (inactive) and 46.8% (inactive)
same,viability,[3],26.8% and 98.2% and 100%
same,fluorescence ratio,[4],1.08 (inactive)
same,inhibition,[5],-15% (inactive)
same,inhibition,[6],19.4% (inactive)
same,fluorescence ratio,[7],0.81 (inactive)
same,z-score,[8]; [15],-0.524 (inactive) and 0.18 (inactive)
same,z-score,[8]; [16],0.614 and 0.91
same,luciferase signal,[9],68 AU (inactive)
same,z-score,[10],-1.51 (inactive) and -0.39 (inactive) and 0.37 (inactive)
C[C@@H]1[C@H]2[C@H](O[C@@H]3O[C@H](CO)[C@@H](O)[C@H](O)[C@H]3O)OC=C(C(=O)O)[C@H]2C[C@@H]1O,inhibition,[1],16.7% (inactive)
Clc1ccccc1CN1CCc2sccc2C1,survival,[2],17.8 (inactive)
same,red/green cell ratio (normalised),[11],0.9 (inactive)
same,normalised cell number,[11]; [17],1.03
same,normalised cell number,[11]; [18],0.94
same,z-score,[8]; [15],0.708 (inactive) and -0.623 (inactive)
same,z-score,[8]; [16],0.315 and 0.0692
same,remaining NAD,[12],10 nM (inactive)
same,luciferase signal,[9],52 AU (inactive)
same,z-score,[10],-1.11 (inactive) and 0.17 (inactive)
same,log fold change Tl+ flux,F380Y,-0.26 (active)
same,log fold change Tl+ flux,F380Y/beta2Delta,-0.214 (active)
same,log fold change Tl+ flux,[13],-0.00222 (inactive)
same,log fold change Tl+ flux,R275C,-0.105 (inactive)
same,log fold change Tl+ flux,R275C/beta1,-0.145 (active)
same,log fold change Tl+ flux,R275C/beta2Delta,-0.13 (active)
CC1(C)[C@H](C(=O)O)N2C(=O)C[C@H]2S1(=O)=O,parasite load remaining,[3],25.7% (inactive)
same,viability,[3],74%
same,fold change,[14]; [19],0.988 (inactive) and 0.885 (inactive) and 0.887 (inactive)
same,fold change,[14]; [20],0.598 and 0.786 and 1.47
same,cell count,[14]; [21],7470 and 7970 and 9900
same,cell count,[14]; [22],7550 and 9000 and 11200
same,remaining NAD,[12],10 nM (inactive)
same,z-score,[10],0.33 (inactive)
COc1ccc(-c2nc3ccc(C4=NNC(=O)CC4C)cc3[nH]2)cc1 (stereo not drawn),fold change,[14]; [19],0.906 (inactive)
same,fold change,[14]; [20],1.1
same,cell count,[14]; [21],5650
same,cell count,[14]; [22],6230
same,z-score,[8]; [15],1.76 (inactive)
same,z-score,[8]; [16],0.199
C[N+]1(C)CCC(OC(=O)C(O)(c2ccccc2)C2CCCC2)C1 (stereo not drawn),survival,[2],3.83 (inactive)
same,fluorescence ratio,[4],1.05 (inactive) and 1.06 (inactive)
same,inhibition,[5],2.77% (inactive) and 0.45% (inactive)
same,inhibition,[6],1.44% (inactive) and 1.81% (inactive)
same,fluorescence ratio,[7],1.05 (inactive) and 1 (inactive)
same,red/green cell ratio (normalised),[11],0.8 (inactive)
same,normalised cell number,[11]; [17],1.28
same,normalised cell number,[11]; [18],1.02
same,cell count,[14]; [22],11400 and 10400 and 13800
same,z-score,[8]; [15],0.599 (inactive)
same,z-score,[8]; [16],0.684
same,remaining NAD,[12],10 nM (inactive)
same,z-score,[10],0.385 (inactive) and 0.61 (inactive)
same,log fold change Tl+ flux,F380Y,-0.0314 (inactive) and -0.0508 (inactive)
same,log fold change Tl+ flux,F380Y/beta2Delta,0.0168 (inactive) and -0.0515 (inactive)
same,log fold change Tl+ flux,[13],-0.0241 (inactive) and -0.0355 (inactive)
same,log fold change Tl+ flux,R275C,-0.0259 (inactive) and -0.0857 (inactive)
same,log fold change Tl+ flux,R275C/beta1,0.0143 (inactive) and 0.0309 (inactive)
same,log fold change Tl+ flux,R275C/beta2Delta,0.0449 (inactive) and -0.0318 (inactive)
NCCCC(O)(P(=O)(O)O)P(=O)(O)O,parasite load remaining,[3],53.9% (inactive) and 32.7% (inactive)
same,viability,[3],103% and 67.5%
same,red/green cell ratio (normalised),[11],1.07 (inactive)
same,normalised cell number,[11]; [17],1
same,normalised cell number,[11]; [18],1.08
same,fold change,[14]; [19],1.41 (inactive) and 0.87 (inactive) and 0.867 (inactive)
same,fold change,[14]; [20],0.419 and 4.85 and 1.52
same,cell count,[14]; [21],8960 and 12100 and 9780
same,cell count,[14]; [22],6340 and 13900 and 11300
same,z-score,[8]; [15],0.332 (inactive) and -1.05 (inactive) and 0.581 (inactive)
same,z-score,[8]; [16],0.0856 and -0.0862 and 0.207
same,remaining NAD,[12],10 nM (inactive)
same,luciferase signal,[9],144 AU (inactive)
same,z-score,[10],-2.05 (inactive) and 0.675 (inactive)
CS(=O)(=O)c1ccc([C@@H](O)[C@@H](CF)NC(=O)C(Cl)Cl)cc1,survival,[2],1.92 (inactive)
same,parasite load remaining,[3],110% (inactive) and 27.9% (inactive)
same,viability,[3],101% and 68.5%
same,fold change,[14]; [19],0.925 (inactive) and 0.937 (inactive)
same,fold change,[14]; [20],0.927 and 1.15
same,cell count,[14]; [21],8300 and 9020
same,cell count,[14]; [22],8980 and 9620
same,z-score,[8]; [15],-0.214 (inactive) and 0.287 (inactive)
same,z-score,[8]; [16],-1.14 and -0.231
same,remaining NAD,[12],10 nM (inactive)
same,luciferase signal,[9],136 AU (inactive)
same,z-score,[10],-1.65 (inactive)
CC1(C)C(=O)C2OC2C2(C)C1CC(=O)C1(C)C2CCC2(C)C(c3ccoc3)OC(=O)C3OC321 (stereo not drawn),inhibition,[1],2.22% (inactive)
CC(=O)N[C@H]1[C@H]([C@H](O)[C@H](O)CO)O[C@](O)(C(=O)O)C[C@@H]1O,inhibition,[1],-6.71% (inactive)
CS(C)(=O)=O,inhibition,[1],0.728% (inactive)
O=C(O)CCn1c2c(c3ccccc31)C[C@H](NS(=O)(=O)c1ccc(F)cc1)CC2,fold change,[14]; [19],0.961 (inactive)
same,fold change,[14]; [20],0.911
same,cell count,[14]; [21],5630
same,cell count,[14]; [22],5850
O=C(O)c1cn(C2CC2)c2cc(N3CCNCC3)c(F)cc2c1=O,survival,[2],20.5 (inactive)
same,inhibition,[1],-0.391% (inactive)
same,red/green cell ratio (normalised),[11],1.14 (inactive) and 1.04 (inactive)
same,normalised cell number,[11]; [17],1.04 and 1.24
same,normalised cell number,[11]; [18],1.18 and 1.28
same,fold change,[14]; [19],0.89 (inactive) and 0.772 (inactive) and 0.838 (inactive)
same,fold change,[14]; [20],1.27 and 3.9 and 0.85
same,cell count,[14]; [21],9200 and 10000 and 9070
same,cell count,[14]; [22],10300 and 13000 and 10800
same,z-score,[8]; [15],-0.333 (inactive) and -0.308 (inactive)
same,z-score,[8]; [16],-3.38 and -1.41
same,remaining NAD,[12],10 nM (inactive)
same,luciferase signal,[9],76 AU (inactive)
same,z-score,[10],0.01 (inactive)
CCN1CC2CCC(OC)C34C2C(O)C2(OCOC25CC(OC)C2CC3(O)C5C2OC)C14 (stereo not drawn),inhibition,[1],4.26% (inactive)
CC(C)(C)c1ccc(C(O)CCCN2CCC(C(O)(c3ccccc3)c3ccccc3)CC2)cc1 (stereo not drawn),survival,[2],3.75 (inactive)
same,red/green cell ratio (normalised),[11],0.94 (inactive)
same,normalised cell number,[11]; [17],1.26
same,normalised cell number,[11]; [18],1.18
same,z-score,[8]; [15],-0.29 (inactive) and -0.00284 (inactive)
same,z-score,[8]; [16],1.02 and 1.14
same,remaining NAD,[12],10 nM (inactive)
same,luciferase signal,[9],108 AU (inactive)
same,z-score,[10],-1.31 (inactive) and 0.135 (inactive)
